Test results published in PubChem BioAssay AID2673 (National Center for Advancing Translational Sciences (NCATS), 2010).
Records with an inconclusive call do not appear. A number with no mark means an inactive call. Calls of active or inactive are those of the source. Calls come from the whole dose curve; as a rule, active = well fitted activation curve with a large enough effect; inconclusive = small, poorly fitted or top-dose-only effect; inactive = no such curve, though single readings can be large or run the other way.

Experiment: qHTS Multiplex Assay to Identify Dual Action Probes in a Cell Model of Huntington: Cytoprotection confirmation (ATP)
Settings: PC12 HttQ103 induced, ATP luminescence 40 h; series mostly up to 46.1 µM; cytoprotection, positive = protection: at the top concentration
Source text: NIH Chemical Genomics Center [NCGC]
NIH Molecular Libraries Probe Production centers Network [MLPCN]
Assay Submitter (PI): Wei Zheng
Huntington's disease is a neurodegenerative disorder caused by a trinucleotide repeat expansion in Exon 1 of the Huntingtin gene. The CAG trinucleotide encodes glutamine and polyglutamine expansions cause cell death in selective areas of the brain. Huntington polyglutamine repeats have the tendency to form aggregates which are observable in later stages of the disease. The exact nature of the aggregates, whether toxic, protective, or insignificant, is unclear.
A stable PC12 cell line containing a gene fusion of Exon 1 of the Huntingtin gene linked to GFP under the control of the inducible ecdysone promoter were used as the cell-based model of Huntington Disease for high throughput screening. Exon 1 of the Huntingtin gene contained an expansion of 103 polyglutamines (Q103) which, when expressed, caused cell death and distinct, bright GFP aggregates. The amount of cell death and the size and intensity of GFP aggregates increased over time and induction level. The cell death were quantified with a measurement of ATP content in the cells. A maximal 40-50% of cell death was observed when the Huntington gene was induced in this cell line.
We optimized this assay in a homogeneous 1536 well format. A quantitative high throughput screen (qHTS) was conducted on the PC12 cells which were induced to express the toxic fusion construct. Small molecules which prevented cell death were identified by using a luminescent ATP quantification method (Perkin Elmer's ATPlite).
PC12 cells stably containing a construct with an ecdysone inducible promoter expressing GFP fused to the exon 1 of HTTQ103 (Huntington protein which containing a 103 ployglutamine expansion) were used.
NCGC Assay Protocol Summary:
Sequence, Parameter, Description
1, Reagent, 5 uL 1500 cells/well 1536 TC treated White clear bottom plate
2, Compound, 23 nL Tebufenozide inducer (100 nM final) to all columns
3, Compound, 23 nL 40 uM to 0.5 nM Libraries
5, Reagent, 5 ul ATPLite cell death assay reagent
6, Detector, 4 sec integration with a Viewlux Luminescent
Media consisted of phenol red free DMEM + 5% equine serum (Hyclone # SH30072.03 ), 5% supplemented Bovine Calf Serum (Hyclone # SH30074.03 ), 1x pen/strep, no G418

| SMILES | cytoprotection, positive = protection [%] | Potency |
| --- | --- | --- |
| O=C1C=C2C=C[C@H]3C[C@]2(O1)[C@@H]1CCCCN13 | 66.7 |  |
| CCC(C)C(=O)OC1C(O)C2C(CN3CC(C)CCC3[C@]2(C)O)C2C[C@]34O[C@@]5(O)C(OC(=O)C(C)(O)CC)CCC3(C)C5C(OC(C)=O)C(OC(C)=O)C4[C@@]21O (stereo partly drawn) | -18.1 |  |
| CC[C@]1(C2=NCCN2)Cc2ccccc2O1 | -1.9 |  |
| C[C@H]1CC[C@@]2(NC1)O[C@@H]1C[C@H]3[C@@H]4CC=C5C[C@@H](O)CC[C@]5(C)[C@@H]4CC[C@]3(C)[C@@H]1[C@@H]2C | 3.58 |  |
| Oc1cc(Cl)ccc1Oc1ccc(Cl)cc1Cl | -9.42 |  |
| O=C1C=C2C=C[C@H]3C[C@@]2(O1)[C@H]1CCCCN31 | 58 |  |
| O=C1C=C2C=CC3C[C@@]2(O1)C1CCCCN31 (stereo partly drawn) |  | 12.6 µM (active) |
| C[C@@]1(CO)[C@H](O)CC[C@@]2(C)[C@H]1CC[C@H]1C[C@@H]3C[C@@]12CC[C@]3(O)CO | -47.8 |  |
